Test results taken from the supplement of paper PMC7156485.
± gives the standard deviation of the averaged measurements.
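Note: TDF denotes transformed human dermal fibroblasts of mesenchymal origin.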

These compounds were tested on HCC1569 (assay: cell number relative to DMSO (% of DMSO); higher = more cells (less growth inhibition / toxicity)). Details: concentration: 10 µM; 24 h.
Procedure, shortened: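 Cells were seeded at 800 per well in 384-well plates with RPMI containing 10% FBS; both HCC1569 and TDF lines were used. Compounds were added at 10 µM for 24 h at 37 °C, in triplicate, before fixation in 3.7% formaldehyde and staining with a rabbit anti-H1.0 antibody, an AlexaFluor 647 secondary and DAPI. H1.0 nuclear intensity or cell number is reported as percent of the plate control using the median of replicates, and HCC1569 values were smoothed for positional effects.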
With `O.Oc1cc(O)c2c(c1)OC(c1ccc(O)c(O)c1)C(O)C2` (single isomer, unassigned; (+)) [(+)-Catechin Hydrate] the cell number was 98.9.
Compound `Nc1c(C(=O)O)c2nc3c(C(=O)O)cccc3oc-2cc1=O` [2-amino-3-oxo-3H-phenoxazine-1,9-dicarboxylic acid] has a cell number of 92.
`C=C1CCC(O)CC1=CC=C1CCCC2(C)C1CCC2C(C)CCC(O)C(C)(C)O` [24(R),25-Dihydroxyvitamin D3] was tested, and the cell number was 105.
`CCCCCC(O)C=CC=CCC=CCCCCC(=O)O` (stereo not given) showed a cell number of 103.
`C=CC1CN2CCC1CC2C(O)c1ccnc2ccc(OC)cc12.C=CC1CN2CCC1CC2C(O)c1ccnc2ccc(OC)cc12.O=S(=O)(O)O` (stereo not given) [Quinine sulfate] gave a cell number of 102.
With `Cc1ccccc1C=CC1=NCCN1.O=C(O)C(=O)O` [Metrazoline oxalate] the cell number was 96.3.
For `O=C(C=CC=Cc1ccc2c(c1)OCO2)N1CCCCC1` [Piperine], the cell number was 100.
Work on `Fc1ccc(Cl)cc1-c1nc(Nc2ccncc2)c2nccnc2n1` yielded a cell number of 98.4.
Compound `CSc1cccc(Nc2ncc3cc(-c4c(Cl)cccc4Cl)c(=O)n(C)c3n2)c1` has a cell number of 37.3.
`Cl.Cl.Nc1nccc(-c2c(-c3ccc(F)cc3)ncn2C2CCCCC2)n1` was tested, and the cell number was 80.6.
Compound `CCCCOC(=O)NC(=O)C1c2ccccc2Oc2ccccc21` [butyl 9H-xanthen-9-ylcarbonylcarbamate] has a cell number of 102.
Compound `Cl.NC(N)=NC(N)=Nc1cccc(Cl)c1` [1-(m-Chlorophenyl)-biguanide hydrochloride] has a cell number of 102.
`CCCCCC=CCC(O)C=Cc1cccc(CC(O)CCCCO)n1` (stereo not given) showed a cell number of 98.7 ± 2.
With `O=C(O)CP(=O)(O)O` [Phosphonoacetic acid] the cell number was 101.
For `O=C1C(=Cc2ccc(O)c(O)c2)Oc2c1ccc(OC1OC(CO)C(O)C(O)C1O)c2O` (stereo not given) [Maritimein], the cell number was 99.5.
Compound `Cl.O=C(NCCCCN1CCN(c2cccc(Cl)c2Cl)CC1)c1ccc2c(c1)Cc1ccccc1-2` has a cell number of 93.5.
Compound `O=C(NOCC1CC1)c1ccc(F)c(F)c1Nc1ccc(I)cc1Cl` has a cell number of 77.6.
`Cl.O.O=C(O)CN(CCN(CC(=O)O)Cc1ccccc1O)Cc1ccccc1O` gave a cell number of 105.
`C[C@@H](Oc1cc(-c2cnn(C3CCNCC3)c2)cnc1N)c1c(Cl)ccc(F)c1Cl` gave a cell number of 59.6.
`O=C(Cc1ccc(Cl)c(Cl)c1)OCCN1CCCC1.O=C(O)C(=O)O` [AC 915 oxalate] was tested, and the cell number was 101.
For `CCCCCCCCC=CCCCCCCCC(=O)NCCO` [N-Oleoylethanolamine], the cell number was 99.9.
For `CC(Cc1ccccc1)(NC(=O)CN)c1ccccc1.Cl` (stereo not given), the cell number was 97.7.
For `COc1cccc(OC)c1OCCNCC1CSc2ccccc2O1.Cl` (stereo not given) [Benoxathian hydrochloride], the cell number was 91.4.
In the case of `O=c1c(O)c(-c2ccc(O)cc2O)oc2cc(O)cc(O)c12` [Morine], the cell number is reported as 101.
`CC(C)(C)NCC(O)c1ccc(O)c(CO)c1.CC(C)(C)NCC(O)c1ccc(O)c(CO)c1.O=S(=O)(O)O` (stereo not given) [Albuterol hemisulfate] was tested, and the cell number was 99.8.
`Nc1nc(N)nc(-c2cc(Cl)ccc2Cl)n1` [Irsogladine] showed a cell number of 105.
`COc1cc(C2Oc3cc(C4Oc5cc(O)cc(O)c5C(=O)C4O)ccc3OC2CO)ccc1O` (stereo not given) [Silymarin] gave a cell number of 102.
`CN(C)CCCOc1nn(Cc2ccccc2)c2ccccc12` [Benzydamine] showed a cell number of 100.
For `COc1cc2c3cc1Oc1cc(ccc1O)CC1c4c(cc(OC)c(O)c4Oc4ccc(cc4)CC3N(C)CC2)CC[N+]1(C)C.Cl.[Cl-]` (single isomer, unassigned; (+)) [(+)-Tubocuraraine chloride], the cell number was 108.
Work on `N#Cc1cnc2cnc(NCc3cccnc3)cc2c1Nc1ccc(F)c(Cl)c1` [Tpl2 Kinase Inhibitor] yielded a cell number of 69.9.
`COc1cc2c(cc1OC)-c1cc(=Nc3c(C)cc(C)cc3C)n(C)c(=O)n1CC2.Cl` [Trequinsin.HCl] was tested, and the cell number was 102.
Work on `Cn1c(=O)c2[nH]cnc2n(C)c1=O` [Theophylline] yielded a cell number of 100.
For `Cl.Cl.Fc1ccc(C(c2ccc(F)cc2)N2CCN(CC=Cc3ccccc3)CC2)cc1` [Flunarizine.2HCl], the cell number was 97.6.
`NS(=O)(=O)c1cccc2c1c([N+](=O)[O-])cc1nc([O-])c([O-])nc12.[Na+].[Na+]` [NBQX disodium] gave a cell number of 104.
Compound `COc1cc(CCC(C)=O)ccc1O` [Vannilylacetone] has a cell number of 105.
Compound `COc1ccc(Cl)cc1C(=O)NCCc1ccc(S(=O)(=O)NC(=O)NC2CCCCC2)cc1` [Glibenclamide] has a cell number of 101.
`Cl.NOCC(=O)O.NOCC(=O)O` [O-(Carboxymethyl)hydroxylamine hemihydrochloride] was tested, and the cell number was 107.
With `O=c1cc(-c2ccc(O)cc2)oc2c(C3OC(CO)C(O)C(O)C3O)c(O)cc(O)c12` (stereo not given) [Vitexin] the cell number was 101.
Work on `CCOC(=O)C(CCc1ccccc1)NC(C)C(=O)N1Cc2ccccc2CC1C(=O)O` (stereo not given) [Quinapril] yielded a cell number of 102.
`Cc1cc2cc3c(C)cc(=O)oc3c(C)c2o1` [4,5',8-Trimethylpsoralen] was tested, and the cell number was 97.9.
